Bioassay records: PubChem, National Center for Advancing Translational Sciences (NCATS)
AMA1 RON2 block: AMA1-RON2 (P. falciparum) interaction inhibition; AlphaScreen AMA1-biotinylated RON2 peptide binding; Potency, µM (top dose mostly 58.2 µM), most hits filed as inhibitors; actives 0.2% (n = 360,000); AID 720542; note: nearly all actives have a fitted effect of over 45% in size
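AMA1 (3D7) with his tag at 25 nM final met compounds first, then biotinylated RON2 peptide at 25 nM; detection used donor plus acceptor beads, 10 µg/mL apiece, read by AlphaScreen after 30 min at room temperature.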
HCV inhibitor: blocks hepatitis C virus | Huh7.5.1 HCVcc-Cre infection, luciferase reporter, 44 h | Potency, µM (series often up to 41.8 µM), most hits filed as inhibitors | actives 3.4% (n = 340,000) | AID 651820
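Seed cells (1,000/well) for 4 h; treat with compound and infect with HCVcc-Cre, moi about 0.5. Incubate 44 h, then detect luciferase activity.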
Pf growth 48h: P. falciparum growth inhibition at 48 hours (one generation). actives 5.9% (n = 310,000). P. falciparum luciferase growth in erythrocytes, 48 h. Potency, µM (titrated, usually from 28.7 µM), hits mostly inhibitors
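Read-out is firefly luciferase luminescence from an integrated reporter in P. falciparum, so falling signal marks reduced parasite growth. Infected erythrocytes were at 2% hematocrit and 0.1% parasitemia (final) in Albumax-supplemented RPMI 1640.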
SARS PLP yeast: blocks SARS-CoV papain-like protease in a yeast assay | S. cerevisiae expressing SARS-CoV PLpro, growth rescue | Potency, µM (doses to about 32.9 µM), most hits filed as activators | actives 0.19% (n = 330,000); calls by dose curve; note: nearly all actives have a fitted effect of over 55% in size
NS1 inh: inhibitors of influenza NS1 protein function | Potency, µM (top dose mostly 46.1 µM) | actives 0.4% (n = 270,000) | AID 2326; calls by dose curve; note: actives are rising curves; nearly all actives have a fitted effect of over 50% in size
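Read-out: OD600 growth recovery of NS1-expressing budding yeast. Cells grown overnight at 30C in -URA glucose medium, washed, resuspended and diluted 1:100 in 2% galactose assay medium, pH 6.0. Same strain lacking NS1 served as positive control.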
Pf growth 96h: inhibits malaria parasite growth, 96 h. P. falciparum luciferase reporter growth, 96 h. Potency, µM (series often up to 28.7 µM), hits mostly inhibitors. actives 6.9% (n = 320,000). AID 504834
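Two parasite generations (96 h, 37 C, 5% CO2) of compound exposure in infected erythrocytes (0.05% parasitemia, 2% hematocrit). Luciferase-reporter P. falciparum; decreased luminescence indicates inhibited growth, aimed at apicoplast-acting delayed death.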
Flu NS1 inh: validation of influenza NS1 protein function inhibitors; shares compounds with NS1 inh; 1,400 tested, under 10 active; activity change, negative = inhibition, % at 32.9 µM; influenza NS1 function cell assay, 15-point titration; calls by dose curve
Flu PR8 replic: reduces influenza A/PR/8/34 replication in MDCK cells | shares compounds with NS1 inh | MDCK infected influenza A/PR/8/34, virus titer TCID50; stronger effect = lower value | virus titer (log TCID50), log10 TCID50 at 5 µM | actives 30% (n = 95); call rule not given here
Of the large screens only hits and unclear results are named; the others gave an inactive call (follow-up assays come after a bar, where shown). This is a sample that favours compounds with a hit; in the whole collection about 12% have one here. Unless noted, calls come from the whole dose curve; as a rule, active = well fitted curve in the direction sought with a large enough effect; inconclusive = small, poorly fitted or top-dose-only effect, or another doubt; inactive = no such curve, though single readings can be large; an effect the other way counts as inactive or inconclusive.

Cc1ccccc1OCC(=O)Nc1nnc(COc2ccccc2)s1	none (no result: Pf growth 48h, SARS PLP yeast, NS1 inh, Pf growth 96h)
COc1ccc(S(=O)(=O)N2CCCCCC2)cc1NC(=O)c1ccccc1	Pf growth 96h inconclusive
Cc1ccc(S(=O)(=O)N2CCOCC2)cc1NC(=O)COC(=O)CNC(=O)c1ccccc1	none
Cc1cc(C)n(-c2ccc(Cl)c(C(=O)NCc3ccccc3)n2)n1	none
CC1=Nc2nc(N3CCCCC3)c(C#N)c3c4c(nc(c23)N1)N(c1ccc(C(C)C)cc1)C(=O)C4	Pf growth 48h inconclusive, NS1 inh 11.2µM, Pf growth 96h 1.17µM | Flu NS1 inh inactive
COC(=O)[C@@]1(Cc2ccc(F)cc2)[C@H]2c3cc(C(=O)N4CCCC4)n(CCc4ccc(O)c(O)c4)c3C[C@H]2CN1C(=O)c1ccccc1	Pf growth 48h inconclusive, NS1 inh 8.91µM, Pf growth 96h 5.86µM (no result: AMA1 RON2 block) | Flu NS1 inh inactive
O=C(N[C@@H](c1ccccc1)[C@H](O)c1ccccc1)[C@@H]1CCCN1C(=O)OCc1ccccc1	none (no result: Pf growth 48h, SARS PLP yeast, NS1 inh, Pf growth 96h)
Fc1ccc(Cn2nnnc2CN2CCC(n3nnc4cc(C(F)(F)F)ccc43)CC2)cc1	HCV inhibitor inconclusive, Pf growth 48h inconclusive, NS1 inh 5.01µM, Pf growth 96h inconclusive | Flu NS1 inh inconclusive
COc1ccc(N2CCN(CCCNC(=O)Nc3ccccc3)CC2)cc1	HCV inhibitor inconclusive (no result: Pf growth 48h)
COc1ccc([C@@H]2[C@@H]3C(=O)N(C(C)(C)C)C(=O)[C@@H]3[C@]3(Cc4ccccc4)C(=O)N(c4ccccc4)C(=O)N23)cc1	Pf growth 48h inconclusive, Pf growth 96h inconclusive (no result: NS1 inh)
COc1ccc(C(C)=O)cc1CSc1nnc(-c2ccc(Cl)cc2)n1-c1ccccc1	HCV inhibitor 7.94µM, Pf growth 48h inconclusive, NS1 inh 1µM, Pf growth 96h 9.28µM | Flu NS1 inh inconclusive
CN(C)CCn1c(=O)n(C2CCCCC2)c(=O)c2c3c(sc21)CCCCC3	HCV inhibitor inconclusive (no result: Pf growth 48h, SARS PLP yeast, NS1 inh, Pf growth 96h)
CCN1CCN(CCNC(=O)c2ccc(CS(=O)(=O)c3c(Cl)cccc3Cl)o2)CC1	NS1 inh inconclusive (no result: Pf growth 48h) | Flu NS1 inh inactive
CCCN(CCC)C(=O)Nc1cc(Cl)ccc1OC	Pf growth 96h inconclusive
O=C(NCC(=O)N(c1ccc(F)cc1)C(C(=O)NC1CCCCC1)c1ccncc1)c1ccco1 (stereo unspecified)	Pf growth 48h inconclusive
O=C1NC(=Nc2ccccc2)S/C1=C\C=C\c1ccco1	HCV inhibitor inconclusive, Pf growth 48h inconclusive, NS1 inh 4.47µM, Pf growth 96h inconclusive | Flu NS1 inh inconclusive
CN(N=O)c1cc(O)ccc1O	NS1 inh 17.8µM (no result: AMA1 RON2 block, HCV inhibitor, Pf growth 48h, SARS PLP yeast, Pf growth 96h) | Flu NS1 inh inconclusive
O=C(O)CC(=O)Nc1cc(Cl)ccc1O	none (no result: Pf growth 48h)
Cc1ccc(N2C(=O)CC(N(O)C3CC(=O)N(c4ccc(C)cc4)C3=O)C2=O)cc1 (stereo unspecified)	NS1 inh 20µM | Flu NS1 inh inconclusive
CCC(NC(=O)c1cncc(Br)c1)c1ccccc1 (stereo unspecified)	none (no result: Pf growth 48h, SARS PLP yeast, NS1 inh, Pf growth 96h)
Cc1cccc(NC(=O)CCC2CCN(C(=O)c3ccc(C)s3)CC2)c1	HCV inhibitor inconclusive, Pf growth 48h inconclusive, Pf growth 96h inconclusive
Cc1ccc(C2=NNC(C(O)C(O)C(O)C(O)CO)S2)cc1 (stereo unspecified)	none (no result: Pf growth 48h)
NC(=O)Nn1c(CCC(=O)O)ccc1-c1ccc(F)cc1	SARS PLP yeast inconclusive, NS1 inh inconclusive | Flu NS1 inh inactive
Cc1ccc(C2(C(F)(F)F)NC(=O)N3C(=C2C#N)Nc2ccccc23)cc1 (stereo unspecified)	none (no result: Pf growth 96h)
c1ccc(CC2CNc3ccccc3CN2)cc1 (stereo unspecified)	NS1 inh 0.891µM, Pf growth 96h inconclusive | Flu NS1 inh inactive
CC(C)(C)C(=O)Nc1ccc(C(=O)Nc2cccc(Oc3ccc(C(=O)O)c(C(=O)O)c3)c2)cc1	NS1 inh 11.2µM | Flu NS1 inh inactive
CC(C)(C)c1ccc(C(=O)NCCOc2ccccc2F)cc1	Pf growth 96h inconclusive
C#CCOc1ccc(/C=C2/C(=O)ON=C2C)cc1Br	none
O=C(Cn1c2c(sc1=O)C1c3ccccc3OCC1CS2)Nc1ccc(Cl)c(Cl)c1 (stereo unspecified)	NS1 inh 20µM | Flu NS1 inh inactive
COC(=O)C1=C(C)NC2=C(C(=O)CC(C)(C)C2)C1c1cccc(C)n1 (stereo unspecified)	Pf growth 96h inconclusive
COc1ccc(CCNC(=O)Cn2ccc3cc(S(=O)(=O)N4CCCC4)ccc32)cc1OC	HCV inhibitor inconclusive, Pf growth 48h inconclusive, NS1 inh 2.51µM | Flu NS1 inh inactive
COc1ccc(CN2CCC(CO)(Cc3cccc(C(F)(F)F)c3)CC2)cc1Cn1cccn1	HCV inhibitor inconclusive, Pf growth 48h inconclusive
O=C1CCCC2=C1C(c1ccc(Br)cc1)c1c([nH]c(=S)[nH]c1=O)N2 (stereo unspecified)	NS1 inh 6.31µM, Pf growth 96h inconclusive | Flu NS1 inh inactive
CCc1cccc(NC(=O)c2cccc3c2C(=O)N(C2CCCCC2)C3)c1	Pf growth 48h inconclusive, Pf growth 96h inconclusive
Cc1nnc2sc(SCC(=O)Nc3ccc(Br)cc3)nn2c1=O	Pf growth 48h inconclusive, Pf growth 96h inconclusive
CN1CCC(OC(c2ccccc2)c2ccccc2)CC1	Pf growth 96h inconclusive
COc1ccc2[nH]c(=O)c(CNc3cccc(C)c3)cc2c1	HCV inhibitor inconclusive, Pf growth 48h inconclusive, NS1 inh 2.82µM, Pf growth 96h inconclusive | Flu NS1 inh inactive
COc1ccccc1N(C(=O)c1snc(C(N)=O)c1N)C(C(=O)NCc1ccccc1)c1ccc(O)cc1 (stereo unspecified)	Pf growth 48h inconclusive
O=C(NN=Cc1cc(Cl)ccc1[N+](=O)[O-])c1ccco1	none (no result: Pf growth 48h, SARS PLP yeast, NS1 inh, Pf growth 96h)
Cc1ccc(-c2cc(C(=O)Nc3ccc(S(=O)(=O)Nc4nc(C)cc(C)n4)cc3)c3ccccc3n2)cc1	Pf growth 48h inconclusive, NS1 inh 14.1µM, Pf growth 96h inconclusive | Flu NS1 inh inactive
CCS(=O)(=O)N1CCC(C(=O)O)CC1	none (no result: NS1 inh)
Cc1cccc(OCc2nnc(SCC(=O)N3c4ccccc4CCc4ccccc43)o2)c1	Pf growth 48h 10.4µM, NS1 inh 12.6µM, Pf growth 96h inconclusive | Flu NS1 inh inactive | Flu PR8 replic inactive
O=c1onc2n1-c1cc(Br)ccc1OC2	none (no result: AMA1 RON2 block, HCV inhibitor, Pf growth 48h, SARS PLP yeast, Pf growth 96h)
Cc1ccc2[nH]c(=O)c(CN(CCN3CCOCC3)C(=O)Nc3ccc(F)cc3)cc2c1	none (no result: Pf growth 96h)
